# Laboratory results: PMC8384837, “Expanding the binding specificity for RNA recognition by a PUF domain”
# Target: PUM1 PUF domain R3-CRL (Homo sapiens, UniProt Q14671 828-1176, Q939L)
# Assay: yeast three-hybrid, YBZ-1, SC-Leu-His + 0.5 mM 3-AT, 4 days
# Conditions: tags: N-Gal4 AD-HA kept; label: inside an RPR1-promoter hybrid RNA with tandem MS2 sites; ssRNA
# In short: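 Pumilio-1 PUF domain libraries, randomized (NNK) at the three base-contacting residues of each repeat, were co-expressed with matching RNA elements from a centromeric plasmid in strain YBZ-1 (LexA–MS2 coat fusion, HIS3 reporter). Transformants were plated on SC-Leu (input) and SC-Leu-His + 0.5 mM 3-AT (selection) for four days, and repeat regions were PCR-amplified and Illumina-sequenced. The interaction score is the log2 change in variant frequency from input to selection, with pseudocount 1 where absent.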
row,Sequence,binding signal
1,GGCUAGAACUAGUGGAUCCCCCGGCGCCCGGCGGCUCGAGCCCGGGUAAGUGUAAGUAGUCUGCAUGCCGCCGGGCGCCAUGCCUGCAGGUCGACUCUAGAAAACAUG,0.83 log2 enrichment (interaction score)
2,GGCUAGAACUAGUGGAUCCCCCGGCGCCCGGCGGCUCGAGCCCGGGUAAGUGUAAUUAGUCUGCAUGCCGCCGGGCGCCAUGCCUGCAGGUCGACUCUAGAAAACAUG,1.88 log2 enrichment (interaction score)
3,GGCUAGAACUAGUGGAUCCCCCGGCGCCCGGCGGCUCGAGCCCGGGUAAGUGUAAAUAGUCUGCAUGCCGCCGGGCGCCAUGCCUGCAGGUCGACUCUAGAAAACAUG,2.25 log2 enrichment (interaction score)
